# Laboratory results: PubChem BioAssay AID1347165 (National Center for Advancing Translational Sciences (NCATS), 2019)
# The whole screen tested about 220,000 compounds, of which about 5,700 (2.6%) were called active. Inconclusive results (about 18%) are left out. Shown is part of a subset that was picked to be rich in actives. Values without a mark were called inactive. The call rests on the fitted dose curve; in most records, active means well fitted inhibition curve with a large enough effect; inconclusive means small, poorly fitted or top-dose-only effect; inactive means no such curve, though single readings can be large or run the other way.
# Target: Lysine-specific demethylase 5B (Homo sapiens) (UniProt Q9UGL1)
# Test: Primary screen for KDM5B Histone Demethylases FDH-coupled qHTS; further: nearly all actives have a fitted effect of over 70% in size; on activity change, negative = inhibition: 0% is about no effect
# Details: FDH-coupled NADH fluorescence (FDH is formaldehyde dehydrogenase); series mostly up to 57.7 µM; activity change, negative = inhibition: at the top concentration
# Source text: Assay Submitter (PI): Qin Yan, Ph.D. (Yale University) and Xiaodong Cheng, Ph.D. (MD Anderson) This project was funded as part of the NCI NEXT Program and Chemical Biology Consortium (CBC) The histone demethylases, KDM5A and KDM5B catalyze the demethylation of lysine 4 on histone H3 (H3K4me3/2). They are overexpressed in a variety of cancers and have been implicated in cancer cell growth, metastasis, drug resistance, and tumor growth. KDM5A is amplified and overexpressed in breast and gastric cancer; and is translocated in leukemia. While KDM5B is highly expressed in human mammary tumors and breast cancer cell lines, but not in normal adult breast tissue. Moreover, knockdown of KDM5B leads to upregulation of tumor suppressor genes, including BRCA1. The goal of this project is to employ qHTS to identify selective small molecule inhibitors of KDM5A/B demethylase activity to better understand the role of KDM5 in cancer and to develop novel therapies. We employed an FDH-coupled assay previously reported by Sakurai et al. to monitor in vitro KDM5 demethylase activity. Compounds showing dose response inhibition are re-acquired, validated, and tested for non-specific interference with the formaldehyde dehydrogenase (FDH) counterscreen. True inhibitors are validated using an AlphaLisa secondary screen, which employs an H3K4(me2-1)-specific antibody to monitor demethylation of a biotin-tagged H3K4(me3) peptide substrate. Inhibitors are profiled against KDM4A and KDM6A AlphaLisa counterscreens to determine level of demethylase specificity; and against the TruHits counterscreen to eliminate non-specific inhibitory activity on the AlphaLISA detection method. Selective inhibitors identified from the primary and secondary screening are tested in cells using immunofluorescence to monitor global H3K4 tri-methylation as a measure of KDM5A/B inhibition. Early Translation Branch (ETB) National Center for Advancing Translational Sciences (NCATS), Rockville, MD National Institute of Health (NIH), Bethesda, Maryland [1] Sakurai, M et al. A miniaturized screen for inhibitors of Jumonji histone demethylases. Mol Biosyst. 2010 Feb;6(2):357-64. doi: 10.1039/b912993f. Epub 2009 Oct 8.
# Materials: 1536-well Black, solid bottom, medium binding assay plate is purchased from Greiner Bio-one. The enzymes (KDM5B) and substrate (H3K4me3/2) are provided by the principal investigators. The buffer for this assay is composed of 50mM HEPES at pH 7.5 with 0.01% Tween-20. FDH coupled Demethylase qHTS protocol: Three microliter enzyme mix (buffer + 200nM KDM5BDeltaAP final concentration) is dispensed into the assay plate using the BioRAPTR Flying Reagent Dispenser (FRD; […]). Compound (at various final concentration) and control solution is pin transferred to the assay plate using the Kalypsys 1536-pin tool apparatus. The assay plate is incubated for 10 min at room temperature followed by addition of 1uL substrate mix (buffer + 100uM ascorbic acid, 50uM ferrous ammonium sulfate, 12.5uM H3K4Me3, 25uM a-ketoglutarate, 0.25 mM NAD+, 0.25 U/mL formaldehyde dehydrogenase using the FRD yielding a total reaction volume of 4 uL. Initial fluorescence (Read1) is detected using the PerkinElmer ViewLux plate reader equipped with 340 nm excitation and 450 nm emission filters. The final fluorescence (Read2) signal is obtained after 30 min of room temperature incubation. Delta RFU is calculated (Read2 - Read1) and is used to generated dose response curves.
# Potency means the concentration at half of the fitted maximal effect.
# Lysine-specific demethylase 5B (Homo sapiens), sequence (Q9UGL1 whole entry, looked up): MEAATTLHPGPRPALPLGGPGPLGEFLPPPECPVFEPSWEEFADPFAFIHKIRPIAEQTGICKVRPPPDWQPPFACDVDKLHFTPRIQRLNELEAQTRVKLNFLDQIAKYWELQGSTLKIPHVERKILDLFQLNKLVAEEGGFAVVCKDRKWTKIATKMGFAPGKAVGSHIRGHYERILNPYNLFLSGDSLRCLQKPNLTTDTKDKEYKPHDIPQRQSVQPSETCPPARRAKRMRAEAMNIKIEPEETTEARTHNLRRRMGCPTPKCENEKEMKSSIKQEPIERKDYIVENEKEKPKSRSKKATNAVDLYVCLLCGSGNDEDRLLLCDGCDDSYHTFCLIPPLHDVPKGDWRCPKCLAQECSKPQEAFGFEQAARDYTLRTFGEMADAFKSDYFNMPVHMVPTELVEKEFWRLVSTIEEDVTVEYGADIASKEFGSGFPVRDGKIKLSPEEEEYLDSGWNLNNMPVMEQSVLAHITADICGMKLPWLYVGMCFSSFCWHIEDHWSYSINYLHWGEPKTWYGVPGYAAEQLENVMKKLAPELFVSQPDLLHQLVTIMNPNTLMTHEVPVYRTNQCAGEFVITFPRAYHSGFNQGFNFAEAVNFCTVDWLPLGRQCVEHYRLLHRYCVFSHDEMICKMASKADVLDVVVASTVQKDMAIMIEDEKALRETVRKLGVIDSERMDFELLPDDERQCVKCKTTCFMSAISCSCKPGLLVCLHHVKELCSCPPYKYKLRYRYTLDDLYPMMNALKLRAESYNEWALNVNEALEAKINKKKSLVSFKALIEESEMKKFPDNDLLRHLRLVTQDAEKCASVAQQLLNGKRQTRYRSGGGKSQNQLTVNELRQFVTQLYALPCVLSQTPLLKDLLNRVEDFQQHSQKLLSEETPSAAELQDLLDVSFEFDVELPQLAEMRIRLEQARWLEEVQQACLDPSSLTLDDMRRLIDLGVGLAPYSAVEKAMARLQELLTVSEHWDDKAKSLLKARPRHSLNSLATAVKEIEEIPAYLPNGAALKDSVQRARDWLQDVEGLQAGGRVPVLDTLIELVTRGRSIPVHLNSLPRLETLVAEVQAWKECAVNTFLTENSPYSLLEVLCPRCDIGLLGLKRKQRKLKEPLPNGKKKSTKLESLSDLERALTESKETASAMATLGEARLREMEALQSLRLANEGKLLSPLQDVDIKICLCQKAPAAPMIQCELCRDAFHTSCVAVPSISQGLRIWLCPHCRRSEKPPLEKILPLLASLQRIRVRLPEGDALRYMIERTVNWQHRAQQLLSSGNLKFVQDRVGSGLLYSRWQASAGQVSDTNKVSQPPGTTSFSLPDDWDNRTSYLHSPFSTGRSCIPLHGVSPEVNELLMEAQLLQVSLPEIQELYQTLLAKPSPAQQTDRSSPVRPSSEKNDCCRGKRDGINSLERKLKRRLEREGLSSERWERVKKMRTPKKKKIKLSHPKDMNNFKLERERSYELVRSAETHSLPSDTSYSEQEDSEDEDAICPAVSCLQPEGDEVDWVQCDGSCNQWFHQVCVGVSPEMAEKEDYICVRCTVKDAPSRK
Structure (SMILES),"activity change, negative = inhibition",Potency
CC(OC(=O)CCCc1c[nH]c2ccccc12)C(=O)NC(N)=O (centres undefined),-1.4%,
O=C(O)C(c1c[nH]c2ccc(Cl)cc12)N1CCCN(c2ccc(C(F)(F)F)cn2)CC1 (centres undefined),-6.83%,
COCCNC(=O)c1cnc2n[nH]c(-c3ccccc3OC)c2n1,-15.1% [at 86.2 µM],
CNC(=O)C(C)(C)N1CCC[C@H]1C(=O)N(C)Cc1ccccc1,10.2% [at 86.2 µM],
O=C(NC1CCN(c2cc(-c3ccc(F)cc3)[nH]n2)C1)c1ccc2c(c1)OCO2 (centres undefined),-28%,
CCN(CC)S(=O)(=O)c1ccc(-c2csc(-c3cccc(OC)c3OC)n2)cc1,6.59%,
Cc1cc(Nc2cccc(Cl)c2)n2nc(Cc3ccccc3)nc2n1,-9.46%,
COC(=O)c1cccc(N(CC(=O)NCC2CCCO2)C(=O)CCC(=O)Nc2cc(C)on2)c1 (centres undefined),10.2%,
Clc1ccc2[nH]c3c(c2c1)CCCC3,-23.8%,
COc1ccc(-c2ncc3c(n2)OCCN(Cc2ccccc2)C3=O)cn1,,28.2 µM (active)
Cc1cccnc1NC(=O)C1c2ccccc2C(=O)N(C2CCCC2)C12CCCC2 (centres undefined),,15.8 µM (active)
CC(Oc1ccc(Cl)cc1)c1nc(-c2ccc(Cl)cc2)no1 (centres undefined),-5%,
C/C(=C\c1ccc([N+](=O)[O-])cc1)C(=O)c1ccccc1,21.4%,
COCc1cc(=O)n(CC(=O)NCc2ccc(C)cc2)c(N2CCOCC2)n1,-28%,
C#Cc1cccc(NS(=O)(=O)c2ccc(OC)c3ncccc23)c1,-10.4%,
CC1=NS(=O)(=O)N(Cc2ccccc2)C=C1C(=O)OCc1noc(C)n1,2.43%,
O=C(NC1CCN(c2cc(-c3ccc(Cl)cc3)[nH]n2)CC1)c1ccccc1F,-1.6%,
O=c1oc2ccccc2c2nc(-c3ccccc3)c(-c3ccccc3)nc12,13.1%,
COc1ccc(C(=O)Nc2cccc(-c3nnc4n3CCCC4)c2)cc1,-18.8%,
CC(C)c1ccc(/C=C(/C#N)c2nc3ccccc3[nH]2)cc1,-14.6%,
Cc1ccc(N2CCC(NC(=O)c3ccc4[nH]ccc4c3)C2=O)cc1C (centres undefined),,31.6 µM (active)
COc1cccc(-c2cc(C(=O)NCc3cc(C)on3)c3c(c2)N(C)CCO3)c1OC,,28.2 µM (active)
CC(C)n1ncc2cc(C(=O)N3CCCCc4ccccc43)cnc21,6.87%,
CONC(=O)Cc1ccc(OC)cc1,15.6%,
O=C(O)CSCc1cccnc1,-4.43%,
N#CC1=C(N)Oc2n[nH]c(-c3ccc4c(c3)OCO4)c2C1c1cccc(O)c1 (centres undefined),-29.3%,
O=C(NC1CCCN(c2cc(-c3ccc(Cl)cc3)[nH]n2)C1)c1ccccc1F (centres undefined),-5.14%,

Structure (SMILES),"activity change, negative = inhibition",Potency
CN(C)c1ncccc1CNC(=O)Cc1ccccc1F,-3.47%,
CCc1noc(-c2cn(C3CCN(C(=O)c4ccc(Cl)cc4)C3)nn2)n1 (centres undefined),1.84%,
CCOc1ccc(CC(=O)NC2CCN(c3cc(-c4ccc(F)cc4)[nH]n3)CC2)cc1OCC,13.2%,
COc1cccc(C(=O)Oc2ccc(C)cc2C(=O)/C=C/c2ccc(F)cc2)c1,-3.94%,
Cc1nc(CCNc2nccc(-c3cccnc3)n2)nc2c1CCCC2,,28.2 µM (active)
Cn1cc(-c2cc3n(n2)CCC(=O)N3CC(=O)NC2CCCCC2)c2ccccc21,-3.82%,
COc1ccc(-c2nc3ccc(C(=O)NCc4ccc(C)cc4)cc3nc2-c2ccc(OC)cc2)cc1,-187%,
CC(C)(O)CCc1cccc(C(=O)NC2CCN(c3ncccc3C#N)CC2)c1,,22.4 µM (active)
CC(C)CNc1ccc2nnc(-c3ccccn3)n2n1,,31.6 µM (active)
CC(=O)N1CCN(c2ccc3nnc(-c4ccc(C)cn4)n3n2)CC1,-29.3% [at 86.2 µM],
CN1CCN(c2oc(-c3ccccc3)nc2S(=O)(=O)c2ccc3c(c2)OCCO3)CC1,13.1%,
COc1ccc2nc(NC(=O)Nc3ccc(C)cc3)sc2c1,6.82%,
COc1cccc(NC(=O)COc2cc(C)cc3oc(=O)cc(C)c23)c1,-1.19%,
CSc1ccc(-c2ccc(C=O)cc2)cc1,,10 µM (active)
COc1cccc(NC(=O)c2csnn2)c1,-29.2%,
Cc1ccnc(N2CC[C@@H]3[C@@H](CCC(=O)N3CCc3ccccn3)C2)n1,,22.4 µM (active)
NC(=O)c1cccc(C(=O)N2CCC(c3nc4ccccc4o3)CC2)c1,-18.1%,
COc1cc(CNC(=O)Cc2ccc(OC)c(OC)c2)ccn1,14.5%,
Fc1ccc(-c2cnc3n[nH]c(-c4ccc5c(c4)OCO5)c3n2)cc1,4.47% [at 86.2 µM],
CC(=O)c1ccc(N2CCN(C(=O)CCNC(=O)Cn3ccc4ccccc4c3=O)CC2)cc1,-4.99%,
CC(C)c1nccn1CCCNc1nc(-c2ccncc2)nc2c1cnn2C,,22.4 µM (active)
Fc1ccccc1CN1CCNc2cc(Nc3cccnc3)ncc2C1,-4.83% [at 86.2 µM],
COc1cccc(CC(=O)NC2CCN(c3cn[nH]c(=O)c3)CC2)c1,-1.04%,
COc1ccccc1N1CCN(C(=O)c2ccccc2-c2ncc[nH]2)CC1=O,10.5%,
Cc1ccc(N2CCN(C(C(=O)O)c3c[nH]c4cc(NC(=O)C(C)C)ccc34)CC2)c(C)c1 (centres undefined),10.2%,
CCC(=O)Nc1ccc(Cl)cc1C,-3.1%,
O=C(CSc1nnc2ccc(-c3ccncc3)nn12)N1CCCCC1,20.2%,
